According to PubChem BioAssay (NCATS):
Records with an inconclusive call do not appear. Active and inactive are the calls of the source. Unless noted, calls come from the whole dose curve; as a rule, active = well fitted curve in the direction sought with a large enough effect; inconclusive = small, poorly fitted or top-dose-only effect, or another doubt; inactive = no such curve, though single readings can be large; an effect the other way counts as inactive or inconclusive.

Assays:
[1] = test system: WaGa; test: qHTS assay to identify novel small-molecules to repurpose for Merkel cell carcinoma treatment (AID 1296009); conditions: MCC and control cell lines, CellTiter-Glo viability, 72 h; series mostly up to 46 µM; note: % is set by controls: 0 for no effect and ±100 for the full control effect; nearly all actives have a fitted effect of over 60% in size
Procedure, shortened: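 After compound transfer in DMSO, plates were kept 72 hr at 37 degree celsius. Luminescent ATP signal from CellTiter-Glo served as viability measure, normalized against DMSO and no-cell controls.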

[2] = test system: C33A; test: Primary qHTS to identify gynecologic anti-cancer compounds using libraries of approved drugs and bioactive compounds (AID 1345084); conditions: Gynecologic cancer cell panel viability, ATPlite luminescence, 48 h; series mostly up to 57.5 µM; note: % is set by controls: 0 for no effect and ±100 for the full control effect; nearly all actives have a fitted effect of over 55% in size
Procedure, shortened: (§1)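 In this quantitative HTS, cell killing is estimated from loss of ATP-dependent luciferase light. Cells see five compound concentrations over a 48 h exposure.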

[3] = test system: CAOV3; test: as above; conditions: Gynecologic cancer cell panel viability, ATPlite luminescence, 48 h; series mostly up to 57.5 µM
Procedure, shortened: as §1

[4] = test system: CASKI; test: as above; conditions: Gynecologic cancer cell panel viability, ATPlite luminescence, 48 h; series mostly up to 57.5 µM
Procedure, shortened: as §1

[5] = test system: Es-2; test: as above; conditions: Gynecologic cancer cell panel viability, ATPlite luminescence, 48 h; series mostly up to 57.5 µM
Procedure, shortened: as §1

[6] = test system: HeLa; test: as above; conditions: Gynecologic cancer cell panel viability, ATPlite luminescence, 48 h; series mostly up to 57.5 µM
Procedure, shortened: as §1

[7] = test system: Hek293T; test: as above; conditions: Gynecologic cancer cell panel viability, ATPlite luminescence, 48 h, control line for the selectivity index; series mostly up to 57.5 µM
Procedure, shortened: as §1

[8] = test system: JEG-3; test: as above; conditions: Gynecologic cancer cell panel viability, ATPlite luminescence, 48 h; series mostly up to 57.5 µM
Procedure, shortened: as §1

[9] = test system: OV90; test: as above; conditions: Gynecologic cancer cell panel viability, ATPlite luminescence, 48 h; series mostly up to 57.5 µM
Procedure, shortened: as §1

[10] = test system: PA-1; test: as above; conditions: Gynecologic cancer cell panel viability, ATPlite luminescence, 48 h; series mostly up to 57.5 µM
Procedure, shortened: as §1

[11] = test system: SKOV3; test: as above; conditions: Gynecologic cancer cell panel viability, ATPlite luminescence, 48 h; series mostly up to 57.5 µM
Procedure, shortened: as §1

[12] = test system: Tov-21-G; test: as above; conditions: Gynecologic cancer cell panel viability, ATPlite luminescence, 48 h; series mostly up to 57.5 µM
Procedure, shortened: as §1

[13] = test system: Tov112D; test: as above; conditions: Gynecologic cancer cell panel viability, ATPlite luminescence, 48 h; series mostly up to 57.5 µM
Procedure, shortened: as §1

[14] = Drug repurposing screens with cells derived from glioblastoma tumor samples (AID 1345199); conditions: GBM patient neurospheres viability, ATP luminescence, 48 h; note: % is set by controls: 0 for no effect and ±100 for the full control effect; nearly all actives have a fitted effect of over 40% in size
Procedure, shortened: (§2)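 Four patient lines of CD133+ GBM neurospheres were screened at several concentrations; hits were retested in those lines plus three slower-growing GBM lines, using 48-hour treatment and ATP-based viability.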

[15] = test system: astro; test: as above; conditions: viability, ATP luminescence, 48 h; series mostly up to 45.9 µM
Procedure, shortened: as §2

[16] = molecular target: Nuclear receptor subfamily 1 group I member 2 (Rattus norvegicus) (UniProt Q9R1A7); test: qHTS assay for small molecule activators of the rat pregnane X receptor (rPXR) signaling pathway (AID 651751; call rule not given here; note: 0% is about no effect); conditions: rPXR reporter cells, luciferase (One-Glo), 24 h
Chain of Nuclear receptor subfamily 1 group I member 2 (Rattus norvegicus) (Q9R1A7 whole entry, looked up): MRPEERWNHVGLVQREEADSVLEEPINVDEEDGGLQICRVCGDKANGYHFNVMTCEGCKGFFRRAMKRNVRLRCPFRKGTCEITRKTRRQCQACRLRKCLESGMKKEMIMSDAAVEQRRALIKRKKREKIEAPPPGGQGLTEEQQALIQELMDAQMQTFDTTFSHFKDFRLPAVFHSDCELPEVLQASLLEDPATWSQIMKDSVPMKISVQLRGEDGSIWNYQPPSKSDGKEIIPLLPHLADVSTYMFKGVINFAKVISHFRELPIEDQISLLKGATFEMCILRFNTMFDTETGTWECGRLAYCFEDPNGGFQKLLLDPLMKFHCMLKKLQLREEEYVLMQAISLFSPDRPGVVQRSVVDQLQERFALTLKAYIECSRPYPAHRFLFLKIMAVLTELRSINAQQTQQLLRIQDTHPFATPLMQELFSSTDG

[17] = qHTS assay for small molecule activators of the human pregnane X receptor (PXR) signaling pathway (AID 720659; call rule not given here; note: 0% is about no effect)
[18] = at 45.9 µM (top of the series), tumour line B
[19] = at 45.9 µM (top of the series), tumour line D
[20] = at 46 µM (top of the series), tumour line A

CCC(C)C(C)(COC(N)=O)COC(N)=O (stereo not given)
inactive: Potency [1] | Potency [2] | outcome [3] | outcome [4] | Potency [5] | Potency [6] | outcome [7] | outcome [8] | Potency [9] | Potency [10] | outcome [11] | Potency [12] | Potency [13]

CCC1(c2ccccc2)C(=O)N(COC)C(=O)N(COC)C1=O
inactive: Potency [1] | Potency [2] | outcome [3] | outcome [4] | Potency [5] | Potency [6] | outcome [7] | outcome [8] | Potency [9] | Potency [10] | outcome [11] | Potency [12] | Potency [13] | activity, negative = cell killing [14, 18] -7.62% | activity, negative = cell killing [14, 19] 2.45% | activity, negative = cell killing [14, 20] -19.3% | Potency [15]

CNC(C)(C)Cc1ccccc1
inactive: Potency [1] | Potency [2] | outcome [3] | outcome [4] | Potency [5] | Potency [6] | outcome [7] | outcome [8] | Potency [9] | Potency [10] | outcome [11] | Potency [12] | Potency [13] | activity, negative = cell killing ([14]; at 21.2 µM (top of the series), tumour line B) -7.53% | activity, negative = cell killing ([14]; at 21.2 µM (top of the series), tumour line D) -8.31% | activity, negative = cell killing ([14]; at 21.3 µM (top of the series), tumour line A) -29.6% | Potency [15]

CC(C)(N)Cc1ccccc1Cl
inactive: Potency [1] | Potency [2] | outcome [3] | outcome [4] | Potency [5] | Potency [6] | outcome [7] | outcome [8] | Potency [9] | Potency [10] | outcome [11] | Potency [12] | Potency [13]

CC(=O)C1CCOC1=O (stereo not given)
inactive: Potency [1] | Potency [2] | outcome [3] | outcome [4] | Potency [5] | Potency [6] | outcome [7] | outcome [8] | Potency [9] | Potency [10] | outcome [11] | Potency [12] | Potency [13]

CCC(CC)(CNC(=O)CCCO)c1cccc(OC)c1
inactive: Potency [1] | Potency [2] | outcome [3] | outcome [4] | Potency [5] | Potency [6] | outcome [7] | outcome [8] | Potency [9] | Potency [10] | outcome [11] | Potency [12] | Potency [13]

CC(C)(C)NCC(O)c1cc(Cl)c(N)c(C(F)(F)F)c1 (stereo not given)
inactive: Potency [1] | Potency [2] | outcome [3] | outcome [4] | Potency [5] | Potency [6] | outcome [7] | outcome [8] | Potency [9] | Potency [10] | outcome [11] | Potency [12] | Potency [13] | activity, negative = cell killing [14, 18] -7.42% | activity, negative = cell killing [14, 19] -9.1%

Nc1ccccc1
inactive: Potency [1] | Potency [2] | outcome [3] | outcome [4] | Potency [5] | Potency [6] | outcome [7] | outcome [8] | Potency [9] | Potency [10] | outcome [11] | Potency [12] | Potency [13] | activity, negative = cell killing [14, 18] -4.34% | activity, negative = cell killing [14, 19] -2.5% | activity, negative = cell killing [14, 20] -28.7% | Potency [15] | max response [16] -4.01% | outcome [17]
